# Experimental data reported in the supplement of paper PMC7858590.
# ± gives the standard deviation of the averaged measurements. The full ranking holds about 3,800 compounds; the median of “cell shape (eccentricity) Z-score vs DMSO control” is about 1.1, and the lowest 2% start at about -4.7. Many of the other results were omitted from the sample, so the lowest values are more common in it than they were.
# Test system: human monocyte-derived macrophages (M0)
# Experiment: cell shape (eccentricity) Z-score vs DMSO control; higher = more elongated, M2-like morphology
# Conditions: 20 µM; 24 h; macrophage state: M0 (M-CSF)
# Procedure: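 Primary human monocyte-derived macrophages (M-CSF differentiated, pooled from 4 donors, 5000 cells/well in 384-well plates) were treated with each compound at 20 uM for 24 h, then fixed and stained with phalloidin/DAPI and imaged on an Opera Phenix (6 fields, about 1000 cells/well). Cell eccentricity was measured with CellProfiler, and a Z-score (t-test) was computed against 4 DMSO control wells in the same row. Negative values mean round (M1-like) cells and positive values mean elongated (M2-like) cells; the paper's hit cutoffs are Z <= -4 (M1) and Z >= 6 (M2). Scale: negative = round, M1-like.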
row,SMILES,cell shape (Z-score)
1,COc1cc(OC2OC(COC3OCC(O)(CO)C3O)C(O)C(O)C2O)c2c(-c3ccc(O)c(O)c3)cc(=O)oc2c1 (stereo not given),-0.273
2,CC1OC(O[C@H]2[C@@H](O)C[C@@]3(C)C([C@H](O)C[C@]4(C)C3CC=C3[C@@H]5CC(C)(C)CC[C@]5(C(=O)OC5OC(C)C(OC6OCC(OC7OCC(O)C(OC8OCC(O)C(O)C8O)C7O)C(O)C6O)C(O)C5O)CC[C@]34C)[C@]2(C)CO)C(O)C(OC2OC(CO)C(O)C(O)C2O)C1O (stereo not given in full),0.543
3,C=C1CCC[C@]2(C)CC[C@@](O)(C(=C)C(=O)O)C[C@@H]12,-0.504
4,c1ccc(-c2n[nH]c3c2oc2ccccc23)cc1,0.646
5,c1ccc2nc(C3=NCCN3)ccc2c1,0.187
6,CC(=O)OCC(=O)[C@@]1(O)CCC2C3CCC4=CC(=O)CC[C@]4(C)C3C(=O)C[C@@]21C (stereo not given in full),-0.245
7,CN(C)CCCN1c2ccccc2CCc2ccc(Cl)cc21,1.86
8,Cc1c(OCC(F)(F)F)ccnc1CS(=O)c1nc2ccccc2[nH]1 (stereo not given),3.11
9,CC(C)Cn1cnc2c(N)nc3ccccc3c21,3.03
10,N=C(N)NCCNS(=O)(=O)c1cccc2cnccc12,5.63
11,N#CC(=C(N)Sc1ccc(N)cc1)c1ccccc1C(F)(F)F,4.79
12,C[C@H](CCC(=O)NCC(=O)O)[C@H]1CCC2C3C(C[C@H](O)[C@@]21C)[C@@]1(C)CC[C@@H](O)CC1C[C@H]3O (stereo not given in full),1.5
13,CC(=O)O[C@H]1C(=O)[C@@]2(C)[C@H]([C@H](OC(=O)c3ccccc3)[C@]3(O)C[C@H](OC(=O)[C@H](O)[C@@H](NC(=O)c4ccccc4)c4ccccc4)C(C)=C1C3(C)C)[C@]1(OC(C)=O)CO[C@@H]1C[C@@H]2O,-5.5
14,C[C@@H]1CN([C@H](C)CO)S(=O)(=O)c2ccc(C#Cc3ccncc3)cc2O[C@H]1CN(C)C(=O)Nc1ccc2c(c1)OCO2,3.81
15,Cc1cc(O)cc2oc3cc(O)cc(O)c3c(=O)c12,-1.58
16,COCCCOc1ccnc(CS(=O)c2nc3ccccc3[nH]2)c1C (stereo not given),-6.29
17,COC(=O)Nc1nc2cc(C(=O)C3CC3)ccc2[nH]1,-3.64
18,CCCCCCCCC(=O)NCc1cc(OC)c(O)cc1I,0.93
19,COC(=O)[C@@H]1[C@H]2C[C@H]3c4[nH]c5ccccc5c4CCN3C[C@@H]2CC[C@@H]1O,-0.402
20,CO[C@@]12[C@@H]3NC3CN1C1=C(C(=O)C(N)=C(C)C1=O)[C@@H]2COC(N)=O (stereo not given in full),-5.51
21,CC(C)c1ccc(Cn2ccc3c4c(N)nc(NC5CC5)nc4ccc32)cc1,-4.69
22,CCCCCCCNS(=O)(=O)c1cccc2c(Cl)cccc12,0.986
23,O=C1C[C@@H](c2ccc(O)c(O)c2)Oc2cc(O[C@@H]3O[C@H](CO)[C@@H](O)[C@H](O)[C@H]3O)cc(O)c21,0.661 ± 1.8

row,SMILES,cell shape (Z-score)
1,OC1(c2ccc(Cl)c(C(F)(F)F)c2)CCN(CCCC(c2ccc(F)cc2)c2ccc(F)cc2)CC1,-6.96
2,CC(C)=CCC1Cc2c(cc(O)c(C(=O)C(C)C)c2O)OC1(C)C (stereo not given),3.41
3,CC1OC(O[C@H]2CC[C@@]3(C)C(CC[C@]4(C)C3CC=C3C5CC(C)(C)CC[C@]5(C(=O)OC5OC(CO)C(OC6OC(CO)C(O)C(O)C6O)C(O)C5O)CC[C@]34C)C2(C)C)C(O)C(O)C1OC1OCC(O)(COC2OCC(O)C(OC3OCC(OC4OCC(O)(CO)C4O)C(O)C3O)C2O)C1O (stereo not given in full),0.323
4,COc1cc2oc(-c3ccccc3)cc(=O)c2c(O)c1OC,3.73
5,COc1ccc(NC(=O)c2ccc(-c3ccc(-c4noc(C)n4)cc3C)cc2)cc1N1CCN(C)CC1,-0.626
6,C=C1C(=O)O[C@@H]2[C@H]3O[C@]3(C)CC/C=C(/C)CC[C@@H]12,-9.25
7,COc1cc2c(c(OC)c1OC)CCc1cc(O)c(O)cc1-2,-0.208
8,CCCOc1ccc2[nH]c(NC(=O)OC)nc2c1,-1.59
9,CCCCCCCCc1ccc(CCC(N)(CO)CO)cc1,-5.98 ± 2.9
10,CC(=O)O[C@H]1[C@H](Oc2ccccc2COC(=O)C2(O)C=CCCC2=O)O[C@H](CO)[C@@H](O)[C@@H]1O (stereo not given in full),1.32
11,CC(O)CCCc1cc(O)cc(O[C@@H]2O[C@H](CO)[C@@H](O)[C@H](O)[C@H]2O)c1 (stereo not given in full),0.302
12,O=C(O)c1cccnc1Nc1cccc(C(F)(F)F)c1,2.97
13,COC(=O)Nc1nc2cc(Sc3ccccc3)ccc2[nH]1,-2.59 ± 3.9
14,Cc1cc(O)c(C)c2c1Oc1c(C)c(O)cc(C)c1C(=O)O2,-6.49
15,Nc1ccc(-c2nc3ccc(-c4nc5ccc(N)cc5[nH]4)cc3[nH]2)cc1,-0.879
16,CC1(C)C2CC[C@]3(C)C(C(=O)C=C4[C@H]5C[C@@](C)(C(=O)O)CC[C@]5(C)CC[C@]43C)[C@@]2(C)CC[C@@H]1O (stereo not given in full),0.344
17,Cc1c(-c2ccnc(Nc3ccc(N4CCNCC4)cc3)n2)sc(=O)n1C,9.91
18,N#Cc1nc2c(nc1C#N)-c1ccc(Cl)cc1C2=O,2.23
19,CNCCC(Oc1ccccc1OC)c1ccccc1 (stereo not given),1.09
20,O=C(NOCC(O)CO)c1cc(Br)c(F)c(F)c1Nc1ccc(I)cc1F (stereo not given),-0.375
21,CCC(C)n1ncn(-c2ccc(N3CCN(c4ccc(OC[C@H]5CO[C@](Cn6cncn6)(c6ccc(Cl)cc6Cl)O5)cc4)CC3)cc2)c1=O (stereo not given in full),0.541
22,C[C@H](NC(=O)/C(C#N)=C/c1ccc(O)c(O)c1)c1ccccc1,-2.26
